Data as given in PubChem BioAssay (NCATS).
“And” between values parts separate entries of the source, which are not always exact repeats. Equal values may be shown once. Results filed as inconclusive are left out. The source made the active and inactive calls. Unless noted, calls come from the whole dose curve; as a rule, active = well fitted curve in the direction sought with a large enough effect; inconclusive = small, poorly fitted or top-dose-only effect, or another doubt; inactive = no such curve, though single readings can be large; an effect the other way counts as inactive or inconclusive.

Assays:
[1] = qHTS Assay for Identification of Small Molecule Antagonists for NFkB Signaling Pathway (AID 895; active = well fitted inhibition curve with a large enough effect in the signal ratio, with a control signal flat, not every such curve was filed as active; the % refers to the signal ratio; note: % is set by controls: 0 for no effect and ±100 for the full control effect)
Summary of the method: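 Beta-lactamase reporter read-out (460 and 530 nm emission ratio, 405 nm excitation, 2 hrs substrate loading RT) after 5 hr stimulation with 10 pM TNF alpha in compound-treated NFkB-bla ME-180 cells in low-serum medium.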

[2] = qHTS Assay for Identification of Small Molecule Agonists for Thrombopoietin (TPO) Signaling Pathway (AID 917); note: % is set by controls: 0 for no effect and ±100 for the full control effect
Summary of the method: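 Luciferase reporter (Glycoprotein IIb promoter) in IL-3-deprived Ba/F3 cells carrying human TPO receptor; compounds co-added with 26 pM TPO, incubated 24 h, 37 C. Steadylite luminescence measured after 10 min.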

[3] = target: Pyruvate kinase (Leishmania mexicana) (UniProt Q27686); assay: qHTS Validation Assay for Inhibitors of Leishmania Mexicana Pyruvate Kinase (AID 945);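 note: 0% = DMSO only neutral control wells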
Chain of Pyruvate kinase (Leishmania mexicana) (Q27686 2-499 E452W): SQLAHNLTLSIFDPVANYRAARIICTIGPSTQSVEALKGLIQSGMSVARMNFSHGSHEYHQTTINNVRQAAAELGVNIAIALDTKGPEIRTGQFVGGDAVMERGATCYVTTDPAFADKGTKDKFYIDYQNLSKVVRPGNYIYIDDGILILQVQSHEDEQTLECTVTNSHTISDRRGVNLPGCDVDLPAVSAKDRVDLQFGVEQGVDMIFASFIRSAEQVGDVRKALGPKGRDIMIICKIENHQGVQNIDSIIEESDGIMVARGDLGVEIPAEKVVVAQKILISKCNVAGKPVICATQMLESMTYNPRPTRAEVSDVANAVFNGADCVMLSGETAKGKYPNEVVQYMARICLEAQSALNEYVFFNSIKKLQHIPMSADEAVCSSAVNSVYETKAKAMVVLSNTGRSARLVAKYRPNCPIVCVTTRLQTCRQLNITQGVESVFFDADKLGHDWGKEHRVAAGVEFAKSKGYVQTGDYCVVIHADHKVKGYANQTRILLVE
Summary of the method: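 Mutant LmPYK (E451W), 0.2 nM, plus 0.5 mM PEP and 0.1 mM ADP in 50 mM imidazole pH 7.2 containing 0.01% Tween 20 and 0.05% BSA. Incubated 1 h at room temperature; luminescence via PKLight, normalized to DMSO.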

[4] = target: Pyruvate kinase PKM (Homo sapiens) (UniProt P14618); assay: qHTS Assay for Activators of Human Muscle Pyruvate Kinase (AID 954; active = well fitted curve in the direction sought with a large enough effect, not every such curve was filed as active;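 note: 0% = uninhibited enzyme and -100% = no enzyme or full thiadiazolimine inhibition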)
Chain of Pyruvate kinase PKM (Homo sapiens) (P14618 whole entry, looked up): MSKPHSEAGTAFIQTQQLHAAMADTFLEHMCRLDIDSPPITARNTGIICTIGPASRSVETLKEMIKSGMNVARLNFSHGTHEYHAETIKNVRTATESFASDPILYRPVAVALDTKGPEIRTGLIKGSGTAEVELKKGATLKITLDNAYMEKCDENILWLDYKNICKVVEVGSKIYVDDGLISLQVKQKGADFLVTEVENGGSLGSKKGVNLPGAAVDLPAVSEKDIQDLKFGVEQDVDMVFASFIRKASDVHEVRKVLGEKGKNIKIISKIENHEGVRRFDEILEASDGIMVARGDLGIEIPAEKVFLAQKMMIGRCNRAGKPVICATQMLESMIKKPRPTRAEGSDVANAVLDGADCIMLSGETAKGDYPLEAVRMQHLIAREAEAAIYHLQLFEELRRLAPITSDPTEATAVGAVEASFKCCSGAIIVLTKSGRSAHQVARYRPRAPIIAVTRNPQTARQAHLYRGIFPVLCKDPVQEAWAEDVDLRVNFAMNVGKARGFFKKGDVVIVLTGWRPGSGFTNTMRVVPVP
Summary of the method: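 PKM2, human, >95% pure, 0.1 nM; PEP 0.5 mM (Km), ADP 0.1 mM; 50 mM imidazole pH 7.2, 50 mM KCl, 0.01% Tween 20, 0.05% BSA; 1 h RT; luciferase luminescence readout.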

[5] = target: Alpha-galactosidase A (Homo sapiens) (UniProt P06280); assay: Counterscreen for Glucocerebrosidase Inhibitors: qHTS Assay for Human alpha-Galactosidase at pH 4.5 (AID 992); note: 0% is about no effect
Chain of Alpha-galactosidase A (Homo sapiens) (P06280 whole entry, looked up): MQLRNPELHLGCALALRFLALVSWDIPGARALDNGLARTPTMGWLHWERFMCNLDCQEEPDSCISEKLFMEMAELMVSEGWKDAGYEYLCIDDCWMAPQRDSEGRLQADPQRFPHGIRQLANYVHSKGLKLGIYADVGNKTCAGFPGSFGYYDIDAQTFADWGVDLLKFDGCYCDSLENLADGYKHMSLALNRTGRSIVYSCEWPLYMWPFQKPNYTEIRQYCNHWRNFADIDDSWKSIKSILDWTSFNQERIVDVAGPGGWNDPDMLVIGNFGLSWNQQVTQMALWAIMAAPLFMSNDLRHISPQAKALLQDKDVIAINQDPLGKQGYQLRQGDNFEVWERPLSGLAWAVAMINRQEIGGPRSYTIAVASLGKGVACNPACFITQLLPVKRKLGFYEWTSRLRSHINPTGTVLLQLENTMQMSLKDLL
Summary of the method: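 Fluorogenic 4-MU alpha-D-galactoside (80 uM) hydrolysis, 2 nM enzyme, pH 4.5 citrate buffer + 0.005% Tween-20; 20 min RT; NaOH/glycine pH 10 stop; Ex365/Em440. Compounds titrated 0.7 nM–77 uM; Hill-equation AC50.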

[6] = target: alpha-glucosidase (Oryza sativa, rice) (UniProt Q653V4); assay: Counterscreen for Glucocerebrosidase Inhibitors: qHTS Assay for Rice alpha-Glucosidase at pH 5.0 (AID 997);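 note: 0% = full activity with enzyme and -100% = basal without enzyme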
Summary of the method: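 Endpoint fluorogenic assay at pH 5.0: compounds (0.7 nM to 77 uM) titrated against 4 nM rice enzyme and 400 uM 4-MU-alpha-glucoside for 20 min at room temperature; NaOH/glycine stop, read ex 365/em 440 nm, Hill-fitted AC50.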

[7] = qHTS assay for small molecule activators of the p53 signaling pathway (AID 651743; active = well fitted activation curve with a large enough effect in the signal ratio, not every such curve was filed as active; the % refers to the signal ratio; note: series mostly up to about 92 µM; % of control where 0% means no effect); details: HCT-116 p53RE-bla, beta-lactamase FRET ratio, 16 h; hits give high values
Summary of the method: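 After 16 hours compound treatment at 37 C, HCT-116 cells stably expressing p53RE-driven beta-lactamase were loaded with LiveBLAzer B/G FRET substrate for 2 hours at room temperature. Fluorescence intensity served as the p53 activation read-out.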

[8] = target: Androgen receptor (Homo sapiens) (UniProt P10275); assay: qHTS assay for small molecule agonists of androgen receptor signaling (AID 588515; active = well fitted curve in the direction sought with a large enough effect in the signal ratio, with a control signal flat; the % refers to the signal ratio; note: % is set by controls: 0 for no effect and ±100 for the full control effect); details: AR-UAS-bla HEK293, beta-lactamase ratio, agonist 16 h; hits give high values
Chain of Androgen receptor (Homo sapiens) (P10275 whole entry, looked up): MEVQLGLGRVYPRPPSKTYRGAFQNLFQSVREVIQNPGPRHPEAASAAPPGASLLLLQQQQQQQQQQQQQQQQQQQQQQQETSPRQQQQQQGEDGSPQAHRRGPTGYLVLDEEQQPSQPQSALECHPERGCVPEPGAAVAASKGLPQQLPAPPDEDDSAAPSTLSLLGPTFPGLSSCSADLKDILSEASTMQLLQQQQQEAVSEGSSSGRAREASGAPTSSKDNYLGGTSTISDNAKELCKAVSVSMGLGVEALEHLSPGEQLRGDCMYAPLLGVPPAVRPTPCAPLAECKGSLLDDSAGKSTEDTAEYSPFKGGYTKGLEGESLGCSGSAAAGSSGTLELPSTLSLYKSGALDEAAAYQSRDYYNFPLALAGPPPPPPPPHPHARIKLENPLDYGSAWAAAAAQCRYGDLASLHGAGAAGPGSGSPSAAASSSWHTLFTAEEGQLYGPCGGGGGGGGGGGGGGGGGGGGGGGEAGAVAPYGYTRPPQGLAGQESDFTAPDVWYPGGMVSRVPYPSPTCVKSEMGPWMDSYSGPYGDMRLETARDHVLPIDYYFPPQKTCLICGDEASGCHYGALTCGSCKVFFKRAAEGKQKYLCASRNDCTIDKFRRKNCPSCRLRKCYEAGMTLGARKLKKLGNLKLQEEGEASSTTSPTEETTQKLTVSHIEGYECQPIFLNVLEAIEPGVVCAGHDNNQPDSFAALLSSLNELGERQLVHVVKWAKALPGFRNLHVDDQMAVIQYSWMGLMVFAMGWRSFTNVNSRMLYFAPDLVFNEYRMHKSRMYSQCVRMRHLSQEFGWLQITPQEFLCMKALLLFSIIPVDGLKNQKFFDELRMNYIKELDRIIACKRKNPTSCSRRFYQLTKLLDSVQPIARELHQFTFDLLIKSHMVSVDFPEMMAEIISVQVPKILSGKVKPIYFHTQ
Summary of the method: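 Stimulation of an AR-responsive β-lactamase reporter in GripTite HEK293 cells was measured after 16 h compound exposure at 37 °C, via CCF4 fluorescence after 2 h RT. EC50 from Hill fits, normalized to R1881 at 30 nM.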

[9] = target: Androgen receptor (Homo sapiens) (UniProt P10275); assay: qHTS assay for small molecule antagonists of androgen receptor signaling (AID 588516; active = well fitted curve in the direction sought with a large enough effect in the signal ratio, with a control signal flat, not every such curve was filed as active; the % refers to the signal ratio; note: % is set by controls: 0 for no effect and ±100 for the full control effect)
Summary of the method: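 Antagonist mode: inhibition of R1881-stimulated (10 nM final) bla reporter in GeneBLAzer AR HEK 293 cells, 16 h at 37C, compounds titrated. IC50 and efficacy from Hill-equation fits of 405/460–530 nm FRET ratios.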

[10] = qHTS assay to identify small molecules that stimulate interleukin-8 (IL-8) secretion (AID 651758; active = well fitted activation curve with a large enough effect in the signal ratio; the % refers to the signal ratio; note: 0% is about no effect)
Summary of the method: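 Secreted IL-8 measured homogeneously by TR-FRET (two labelled anti-IL-8 antibodies, 1-3 h at room temperature) after a 16 h, 37 C compound treatment of THP-1 cells at 2000 cells/well.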

[11] = target: Estrogen receptor (Homo sapiens) (UniProt P03372); assay: qHTS assay for small molecule antagonists of estrogen receptor alpha signaling (AID 588513; active = well fitted curve in the direction sought with a large enough effect in the signal ratio, with a control signal flat, not every such curve was filed as active; the % refers to the signal ratio; note: % is set by controls: 0 for no effect and ±100 for the full control effect)
Chain of Estrogen receptor (Homo sapiens) (P03372 whole entry, looked up): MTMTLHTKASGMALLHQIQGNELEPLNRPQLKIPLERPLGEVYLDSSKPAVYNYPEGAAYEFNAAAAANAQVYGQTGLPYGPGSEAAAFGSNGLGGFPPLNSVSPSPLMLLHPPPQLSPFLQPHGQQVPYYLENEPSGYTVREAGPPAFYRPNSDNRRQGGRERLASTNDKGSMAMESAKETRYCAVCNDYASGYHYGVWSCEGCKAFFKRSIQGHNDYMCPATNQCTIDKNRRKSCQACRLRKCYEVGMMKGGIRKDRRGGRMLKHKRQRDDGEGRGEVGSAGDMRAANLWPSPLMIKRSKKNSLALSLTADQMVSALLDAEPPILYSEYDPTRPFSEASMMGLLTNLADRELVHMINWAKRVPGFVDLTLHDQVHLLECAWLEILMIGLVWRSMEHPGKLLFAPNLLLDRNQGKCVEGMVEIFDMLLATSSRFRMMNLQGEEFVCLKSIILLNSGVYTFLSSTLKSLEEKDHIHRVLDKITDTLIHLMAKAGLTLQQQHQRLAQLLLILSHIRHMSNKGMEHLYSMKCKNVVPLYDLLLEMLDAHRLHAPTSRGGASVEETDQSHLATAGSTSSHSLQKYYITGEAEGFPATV
Summary of the method: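 Antagonist mode: inhibition of 0.5 nM 17-beta-estradiol-driven beta-lactamase reporter in HEK 293 ER-alpha-UAS-bla cells, 18 h at 37C, CCF4 readout after 2 h at RT. Normalised to estradiol and DMSO; titration fitted to Hill.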

[12] = target: Estrogen receptor (Homo sapiens) (UniProt P03372); assay: qHTS assay for small molecule agonists of estrogen receptor alpha signaling (AID 588514; calls by dose curve;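 note: 0% = vehicle only and 100% = reference agonist; nearly all actives have a fitted effect of over 70% in size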)
Summary of the method: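 Efficacy is expressed against 20 nM 17-beta-estradiol (100%) and DMSO basal (0%); EC50 from Hill equation. Assay: beta-lactamase reporter in ER-alpha-UAS-bla HEK 293 cells, 18 h compound incubation, CCF4 detection.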

CN1[C@@H]2CC[C@H]1CC(OC(=O)[C@@H](O)c1ccccc1)C2 (some centres not stated)
inactive: Potency [1] | outcome [2] | outcome [3] | outcome [4] | outcome [5] | outcome [6]

CC1=CC(=O)CC(C)(C)C1(O)/C=C/C(C)=C\C(=O)O (configuration not stated)
inactive: activation [7] -1.58%

C=C(C)[C@H]1CC=C(C)C(=O)C1
inactive: activation [8] 12.8% and -1.39% | outcome [9] | outcome [10]

COS(C)(=O)=O
inactive: outcome [11] | outcome [12]
